Test results from PubChem BioAssay AID743398 (Broad Institute, 2014).
Among all 300,000 compounds or so, about 3,600 (1.2%) were called active. The sample holds actives, similar compounds and a random draw of the others, so the mix is not that of the screen. No stated cut-off is given here; in the data, active means activation above about 30% (passing the limit was not always enough); inconclusive means no clear call, values can overlap the other calls.

Test: Wnt/beta-catenin pathway activators, primary screen, cell-based, plate reader, single point (AID 743398);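 further: 0% = neutral control wells and 100% = positive control wells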
Settings: Wnt/beta-catenin reporter cell assay, activator, at 9.35 µM, active compounds read high

activation, active:
O=C1c2ccccc2NC(c2ccccn2)N1NS(=O)(=O)c1ccccc1 (stereo not drawn) 31%
COc1cc(/C=N/Nc2nc3ccccc3s2)ccc1O 76.9%
CSCCNC(=O)c1ccc2nc(Cc3ccccc3F)oc2c1 42.9%
Cc1cc(NC(=O)CSc2nc3c(cc2C#N)CCCCC3)no1 35.1%
O=C(c1ccc(N2CCOCC2)c([N+](=O)[O-])c1)N1CCN(S(=O)(=O)c2cccs2)CC1 42%
Brc1ccc2nc(N3CCCC3)sc2c1 43.7%
NC(=O)c1ccccc1N(Cc1ccccc1)S(=O)(=O)c1ccccc1 30%
c1cnc(N2CCN(c3ccc4ccccc4n3)CC2)nc1 36.8%
CCOc1ccc(/C(O)=C2\C(=O)C(=O)N(c3ccc(OC)cc3)C2c2ccccc2[N+](=O)[O-])cc1 (stereo not drawn) 53.5%
CC(C)(C)n1cnnc1Sc1ccc([N+](=O)[O-])cn1 37.4%
O=C(Nc1ccccc1F)c1ccc2c(c1)OCO2 44%
COc1ccc(C2Nc3ccccc3C(=O)N2c2ccc(Cl)cc2)cc1Cn1cc([N+](=O)[O-])cn1 (stereo not drawn) 63.8%

activation, inactive:
O=[N+]([O-])c1ccc(Sc2n[nH]c(-c3ccco3)n2)nc1 -0.107%
O=C(NCc1cccnc1)c1cccc(-c2cc3ccccc3oc2=O)c1 -9.13%
CN(Cc1ccccc1)C(=O)c1cccc(C(=O)N(C)Cc2ccccc2)c1 1.74%
COc1ccc2oc(-c3cccc(NC(=O)CSc4ccc(Cl)cc4)c3)nc2c1 22.7%
CC(C)c1ccc(S(=O)(=O)N2CCN(C(=O)c3ccc(N4CCCC4)c([N+](=O)[O-])c3)CC2)cc1 -1.38%
O=C(O)/C=C/C(=O)Nc1ccc(F)cc1F -1.57%
COc1ccc(SSc2ccc(OC)cc2C(=O)O)c(C(=O)O)c1 -2.15%
CC(=O)c1ccc(Nc2nc(C(N)c3ccccc3Cl)cs2)cc1 (stereo not drawn) -4.58%
CCOC(=O)C(=O)C1C(=O)Nc2ccccc21 (stereo not drawn) 3.02%
O=C(O)c1cc(S(=O)(=O)N(Cc2ccccc2)c2ccccc2)ccc1Cl 1.67%
CN(CCc1ccccc1)C(=O)c1cccc(NC(=O)Cc2cccc(NC(=O)C3CCCN(C(=O)C4CCC4)C3)c2)c1 (stereo not drawn) -3.51%
COc1ccc(-c2cc3c(c4c2ccn4C)C2CCC3C2)cn1 (stereo not drawn) -0.553%
O=C1Oc2ccccc2C(=O)/C1=C/c1ccccc1O -4.19%
CCc1cc(-c2nnn(CCC3COCCO3)c2CC)ccc1-c1cn(Cc2ccc3ccccc3c2)nn1 (stereo not drawn) -3.93%
Cc1nonc1NC(=O)CSc1nc2ccccc2cc1C#N 24.4%
Cc1cccc(C)c1Cn1c(C)c(C(=O)NCc2cccc(Cl)c2)sc1=O -7.17%
COC(=O)[C@]12C[C@H](CC(=O)NCc3ccc(OC)c(OC)c3)C(=O)N(Cc3ccccc3)C1=C[C@H](C(C)C)O[C@@H]2C1CC1 -0.346%
CCN(CC)C(=O)C1=C(C)N(Cc2ccc(F)cc2)C(=O)C(CC(=O)NCc2cccc3ccccc23)C1 (stereo not drawn) -3.01%
COc1ccc(C(=O)N2CCCCC2c2cc(C(=O)Nc3ccccc3)no2)cc1 (stereo not drawn) -2.86%
COc1ccc(C(=O)Nc2nc(-c3ccc(OC)cc3)c(-c3ccc([N+](=O)[O-])cc3)s2)cc1 -2.22%
Cc1cc(C)c[n+](-c2nc3ccccc3nc2[N-]S(=O)(=O)c2cccs2)c1 -2.64%
CN1CCCCC(NC(=O)C(C)(C)C)C1=O (stereo not drawn) -0.306%
CC(=O)Nc1ccc(C(=O)NNC(=O)CCCCC(=O)NNC(=O)c2ccc(NC(C)=O)cc2)cc1 1.15%
O=CNc1cc(-c2ccc(C(=O)N3CCOCC3)cc2)cn2c(-c3ccc(F)cc3)cnc12 -3.58%
O=C(NCC(=O)N1CCCCCCC1)c1ccccc1Cl 12.1%
COC(=O)C1=C(C(=O)OC)C2C=C(C(C)C)C1C(=O)C2(C)O (stereo not drawn) -3.31%
CCOc1cc(/C=C2\C(=N)N3N=C(C)SC3=NC2=O)ccc1OCCOc1ccccc1 0.097%
Cc1sc2ncnc(N3CCC(C(=O)NNC(=O)c4ccc(F)cc4)CC3)c2c1C 3.2%
CCOC(=O)[C@H]1Nc2ccc(Cl)cc2[C@@H]2[C@H]1C1CC(c3ccccc31)N2C(=O)OCc1ccccc1 (stereo partly drawn) -1.09%
COc1cccc(CNc2nc(NCc3cccs3)nc3ccsc23)c1 -1.69%
NC(c1ccccc1)c1csc(NC(=O)Nc2cccc(C(F)(F)F)c2)n1 (stereo not drawn) -0.452%
CC(C)(C)C(c1nc2ccccc2[nH]1)n1c(Cc2csc3ccccc23)nc2ccccc21 (stereo not drawn) 15.7%
Cc1ccc(NC(=O)Nc2nnc(-c3ccncc3)s2)cc1 0.919%
Cc1cccc(C)c1NC(=O)COC(=O)c1c(C)nn(-c2ccccc2)c1C 2.07%
O=C(Nc1ccc(Cl)cc1)C1Cc2c(-c3ccc4c(c3)OCO4)ccnc2O1 (stereo not drawn) -2.4%
Cn1c(CCN2CCCC2)nc2cc(NS(=O)(=O)c3ccccc3)ccc21 2.48%
O=[N+]([O-])c1ccc(CN2CC(N3CCC(c4ccccc4)CC3)CS2(=O)=O)cc1 (stereo not drawn) -1.72%
Cc1ccccc1N(C(=O)CNC(=O)c1cccs1)C(C(=O)NC1CCCC1)c1ccncc1 (stereo not drawn) -0.349%
C=CCN=C1NC(c2ccccc2)C(C(=O)OC)=C(C)N1Cc1ccc(C(F)(F)F)cc1 (stereo not drawn) -8.4%
COc1ccc(CNC(=O)c2ccc(-c3cccnc3)c3ccoc23)cc1OC -3.07%
COC(=O)c1cc2c(c3c4ccccc4n(S(=O)(=O)c4cccc(C)c4)c13)C(=O)N(Cc1ccccc1)C2 -4.66%
CCCCCCCCN1C(=O)[C@@H](CC(=O)NCc2ccccc2)C[C@@]2(C(=O)OC)C1=C[C@H](C(C)(C)C)O[C@@H]2C -15%
CC1CC(C)CN(CC(=O)Nc2ccc(S(N)(=O)=O)cc2)C1 (stereo not drawn) -0.27%
Cc1ccc2nc(N3C(=O)C(O)=C(C(=O)c4ccco4)C3c3cccc(O)c3)sc2c1 (stereo not drawn) 8.29%
COc1ccc(OC)c(-c2csc(-c3cccs3)n2)c1 3.92%
CCOc1ccc(C2C(C#N)=C(N)N(N(C)C)C3=C2C(=O)CCC3)cc1 (stereo not drawn) 6.29%
